This is an account of results in PubChem BioAssay (EPA / NIEHS).

For orientation: AC50 means the midpoint of the concentration-response curve, whichever way the signal moves.

Experiment [1] can be described thus: Tanguay_ZF_120hpf_SOMI_legacy: (Legacy) Oregon State University Tanguay Lab 120 Hour Post-fertilization zebrafish Assay for Somite Malformation (AID 2283647). An outline of the steps: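 Somitogenesis defects are recorded as binary calls in whole larvae at 120 hpf after continuous static chemical exposure starting at 6 hpf in dechorionated 5D embryos. DMSO serves as negative control and baseline.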

The nature of experiment [2]: Tanguay_ZF_120hpf_PFIN_legacy: (Legacy) Oregon State University Tanguay Lab 120 Hour Post-fertilization zebrafish Assay for Pectoral Fin Malformation (AID 2283648).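 Further: each larva judged yes or no for fin defect by brightfield with dead larvae skipped.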 An outline of the steps: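 Binary pectoral fin malformation call at 120 hpf by brightfield microscopy; 5D wild-type zebrafish, chorion removed at 4 hpf, one embryo per well from 6 hpf, static exposure at 28C; DMSO (0.64% final) as baseline.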

Experiment [3] is described as follows: Tanguay_ZF_120hpf_CFIN_legacy: (Legacy) Oregon State University Tanguay Lab 120 Hour Post-fertilization zebrafish Assay for Caudal Fin Malformation (AID 2283649). An outline of the steps:
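Single dechorionated 5D wild-type embryos are dosed at 6 hpf (final DMSO 0.64%) and held statically at 28C. Caudal fin malformation is recorded as present or absent at 120 hpf under brightfield, excluding dead embryos.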

Experiment [4] in a line: Tanguay_ZF_120hpf_PIG_legacy: (Legacy) Oregon State University Tanguay Lab 120 Hour Post-fertilization zebrafish Assay for Pigmentation Malformation (AID 2283650). An outline of the steps:
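Brightfield scoring of pigmentation malformation at 120 hpf, recorded as binary present/absent per larva. Exposure: dechorionated 5D wild-type embryos, one per well, static from 6 hpf at 28C, final DMSO 0.64% (vol/vol). Dead embryos not scored.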

The nature of experiment [5]: Tanguay_ZF_120hpf_SWIM_legacy: (Legacy) Oregon State University Tanguay Lab 120 Hour Post-fertilization zebrafish Assay for Swim Bladder Malformation (AID 2283654).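 Further: swim bladder malformation in each larva scored yes or no under brightfield.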 An outline of the steps: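 Tropical 5D embryos dechorionated at 4 hpf; 1 embryo/well from 6 hpf; static, sealed, dark exposure at 28C until 120 hpf; final DMSO 0.64%; 5uM trimethyltin chloride positive control; swim bladder defect recorded yes/no; dead embryos not scored.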

Experiment [6] can be described thus: Tanguay_ZF_120hpf_TRUN_legacy: (Legacy) Oregon State University Tanguay Lab 120 Hour Post-fertilization zebrafish Assay for Truncated Body (AID 2283655). An outline of the steps: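 Single dechorionated zebrafish embryos received test chemical from 6 hpf in 0.64% DMSO, kept at 28C. At 120 hpf, brightfield inspection noted any truncated body.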
Experiment [7] can be described thus: Tanguay_ZF_120hpf_NC_legacy: (Legacy) Oregon State University Tanguay Lab 120 Hour Post-fertilization zebrafish Assay for Notochord and Tail Malformation (AID 2283656). How it is done: Tanguay_ZF_120hpf_legacy is a whole embryo, multiplexed endpoint assay using zebrafish larvae exposed for 120 hours post fertilization on a 96-well plate.Tanguay_ZF_120hpf_NC_legacy is one of one assay component(s) measured or calculated from the Tanguay_ZF_120hpf_legacy assay. It is designed to make measurements of zebrafish development as detected with brightfield microscopy of developing zebrafish embryos.Data from the assay component Tanguay_ZF_120hpf_NC_legacy was analyzed into 1 assay endpoints. This assay endpoint, Tanguay_ZF_120hpf_NC_legacy, was analyzed in the positive analysis fitting direction relative to DMSO as the negative control and baseline of activity. […]
Zebrafish husbandry: Tropical 5D wild-type adult zebrafish were housed in at an approximate density of 1000 per 100 gallon tank at the Sinnhuber Aquatic Research Laboratory, Oregon State University, Corvallis, OR. […] At 24 hpf, embryos were assessed for photomotor response using a custom photomotor response analysis tool (PRAT) and for developmental toxicity endpoints (MO24: mortality at 24 hpf, DP: developmental progression, SM: spontaneous movement, and NC: notochord distortion). At 120 hpf, locomotor activity was measured using Viewpoint Zebralab and assessed for 18 endpoints. […] If mortality occurred for an embryo (at either 24 or 120 hpf), the non-mortality endpoints were not measured.

The nature of experiment [8]: Tanguay_ZF_120hpf_TR_legacy: (Legacy) Oregon State University Tanguay Lab 120 Hour Post-fertilization zebrafish Assay for Touch Response (AID 2283667). An outline of the steps: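 Binary touch-response call at 120 hpf, analysed as gain of signal versus DMSO baseline. Wild-type 5D larvae, static exposure at 28C, 0.64% DMSO final; 5uM trimethyltin chloride as positive control.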

Records with an inconclusive call do not appear. Active and inactive are the calls of the source. How the source made its calls: active means hit-call score of the fitted dose curve at least 0.9, where 1 is the maximum; inconclusive means response in the unintended direction; inactive means score below 0.9.

In the case of `CS(=O)(=O)OCCCCOS(C)(=O)=O`, the compound was classed as inactive in experiment [1], in experiment [2], in experiment [3], in experiment [4], in experiment [5] and in experiment [6]. Besides, the compound was classed as inactive in experiment [8]. Besides, the AC50 in experiment [7] is 47.1 µM (active).
